Experimental findings from ChEMBL document CHEMBL4513216, “Probing the Open Global Health Chemical Diversity Library for Multistage-Active Starting Points for Next-Generation Antimalarials” (ACS Infect Dis, 2020) are described below.

In all, about 69,000 compounds went through this assay and about 8,600 (12%) showed an effect of 50% or more. The full list was thinned out, with strong results kept by preference.

The test system of this test is Plasmodium berghei. In words: Screen against P. berghei liver stage (PbLuc), transformed with Luciferase, at 10uM. Type of test: functional, HepG2. Particulars: tested at 10 uM.
Regarding `COc1cc(F)ccc1NC(=O)NCCNC(=O)OC(C)(C)C`, the INHIBITION is on record as 19.1%.
Take `CSCCC(NC(=O)c1ccccc1)C(=O)N(C)Cc1ccsc1` (stereo not given): the INHIBITION is listed as 16.1%.
The result for `COCCN(C(=O)c1ccccn1)c1nc2c(s1)CCc1c-2cnn1C` reads 59.3%; that for `O=C(c1ccoc1)N1CCO[C@]2(CCC[C@H]2COCc2cccnc2)C1`, -34.7%; that for `O=C(NCCc1ccc(I)s1)N1CCC1`, -7.31%.
Consider `N#Cc1cccc(OCC(=O)N(Cc2ccsc2)C2CC2)c1`, for which the INHIBITION worked out at 54.5%.
The result for `Cc1cnn(CC2CCCCN2CCCS(C)(=O)=O)c1` (stereo not given) reads 5.03%.
For the molecule `CN(C)C(=O)c1nc2c(n1C)CCN(Cc1ccccc1)C2`, the INHIBITION was -31.4%.
On to `CCc1nc(CSc2nnc(N)n2C2CC2)no1`, for which the INHIBITION is 42.1%.
On to `O=C(NC1CCN(C(=O)C2CCCCC2)C1)c1ccncc1Cl` (stereo not given), for which the INHIBITION came to 14.1%.
In the case of `CC(=O)N1N=C(c2ccccc2)OC1C(=O)NCCc1cccc(F)c1` (stereo not given), the INHIBITION stood at -18.2%.
Consider `CCc1nc(NCCc2nc(C)c(C)s2)c2cnn(C)c2n1`, for which the INHIBITION is on record as 27.6%.
As to `Cc1cccc(CN2Cc3[nH]nc(COCC4CC4)c3C2)n1`, the INHIBITION is given as 48.2%.
As to `O=S(=O)(c1cc(F)ccc1F)n1cc(Cl)cn1`, the INHIBITION is listed as 48.8%.
With `O=C(c1ccc(Br)o1)N1CCN(Cc2ccc(OC(F)(F)F)cc2)CC1`, the INHIBITION is reported as 90%.
Take `CN1CCC(Cc2cnc3ccccc3c2)C1` (stereo not given): the INHIBITION was determined as 45.2%.
Take `Nc1cc2c(nn1)CCN(C(=O)CC1CCCCC1)C2`: the INHIBITION was 50.3%.
As for `O=C1NCC2(CCCN(C(=O)CCn3cnc4ccccc43)CC2)O1` (stereo not given), the INHIBITION was 35.8%.
Turning to `Cc1ncccc1-c1cc2cccnc2n1CCCNC(=O)C1CC1`, the INHIBITION is recorded as 25.8%.
For `Cc1nn2cc(CNc3nccc(CCC(F)(F)F)n3)nc2s1`, the INHIBITION was found to be -4.91%.
For `CCCn1cc(-c2cc(-c3cnc(OC)nc3)c(C#N)c(N)n2)c(C)n1`, the INHIBITION is on record as 25.1%.
Take `Cc1ccc(CSc2nc(N)cc(NCCC(=O)N3CCCC3)n2)cc1`: the INHIBITION was 36.6%.
On to `CCCc1cc(NC(=O)c2ccc(Cl)c(N3CCNC3=O)c2)n[nH]1`, for which the INHIBITION is on record as -26.4%.
Regarding `NC(=O)CSCCC(=O)NCC1CC1`, the INHIBITION is reported as -0.71%.
Consider `CCNc1cc2c(nn1)CCN(C(=O)c1cccc3c1OCO3)C2`, for which the INHIBITION turned out to be -4.16%.
On to `CC(C)N1CCOCC2(CCN(c3cnccn3)CC2)C1`, for which the INHIBITION stood at 35.8%.
As for `Fc1ccc(OCCCN2CCOC(Cn3cncn3)C2)cc1` (stereo not given), the figure is 19.4%; as for `CNC(=O)c1cc2c(nc1NCC(C)C)CCN(c1ccncn1)CC2`, -38.7%; as for `O=C(c1cc[nH]n1)N1CCCC1C1CCN(Cc2ccccc2)CC1` (stereo not given), 37.9%.
Consider `c1ccc(COC2CCN(c3cncc(-n4cccn4)n3)CC2)cc1`, for which the INHIBITION was 53.5%.
For `Cc1occc1C(=O)N1CCn2c(Cn3cncn3)cnc2C1C` (stereo not given), the INHIBITION is recorded as 6.55%.
As for `Cc1cc(CN2CCc3cncnc3C2)on1`, the figure is -40.5%; as for `CCOC(=O)c1ccc(S(=O)(=O)NCC(CC)N2CCCC2)cc1` (stereo not given), -9.2%.
In the case of `Cn1cc(CN2C[C@@H]3CN(Cc4ccoc4)CCO[C@@H]3C2)cn1`, the INHIBITION came to 7.11%.
The result for `COC(=O)c1ccc(N(C)C2CCC2)nn1` reads 50.1%; that for `Fc1cccc(CN2CCC(c3cc4ncccc4cn3)CC2)c1F`, 52.7%.
The result for `c1cnn([C@@H]2CN(Cc3nccs3)[C@@H]3CCCO[C@@H]32)c1` reads 63.5%; that for `COc1ccc(C(=O)N2CCOCC(CO)C2)cc1N1CCOCC1` (stereo not given), 49.9%.
For the molecule `CCc1cc(CN(C)C(=O)CN2CC3(CCNCC3)OC2=O)on1`, the INHIBITION is given as 44.2%.
Take `CSc1cccc(NC(=O)Nc2c(O)oc3ccccc3c2=O)c1`: the INHIBITION was 1.86%.
In the case of `CCOC(=O)N[C@H]1C[C@@H](C(=O)NCc2cccc(Cl)c2)N(C)C1`, the INHIBITION is -0.71%.
As for `Cc1cc(CNc2cccc(Cl)c2C)no1`, the figure is 16.165%; as for `CN(Cc1noc(C2CC2)n1)C1CCN(CCc2cccs2)C1` (stereo not given), 43.2%.
As for `CCc1nc(C)c(-c2nccn2CC2CC(=O)N(CC)C2)[nH]1` (stereo not given), the figure is 55.2%; as for `CC(C)N(C)Cc1cnc2n1CCN(Cc1ccc(F)cc1)C2`, 17.4%; as for `O=C(NC1CC1)N1C[C@H]2CN(Cc3cccc(F)c3)C(=O)[C@H]2C1`, 60.2%.
As to `Cc1nccc([C@@H]2C[C@@H]3CCN(S(=O)(=O)C4CC4)C[C@H]3O2)n1`, the INHIBITION is -37.9%.
Regarding `Cc1cc(C)n(C2CCCN(C(=O)Cc3cccs3)C2)n1` (stereo not given), the INHIBITION was -5.25%.
`CCCc1n[nH]c(C2CN(C(=O)c3n[nH]c4ccccc34)CCO2)n1` (stereo not given): the INHIBITION is recorded as 21%.
Regarding `CCC(=O)Nc1cc(Br)cn(C)c1=O`, the INHIBITION was determined as 8.92%.
Consider `CCc1cnc(CN(C)C(=O)NC2CCN(CC3CC3)C2)s1` (stereo not given), for which the INHIBITION stood at 39.2%.
In the case of `O=C(CCc1ccccc1)C1CCCN(C(=O)c2cncc(Cl)c2)C1` (stereo not given), the INHIBITION is recorded as 42.5%.
For `Cc1cc(C2CCCN2C(=O)c2cnn(C)c2)on1` (stereo not given), the INHIBITION was 0.8%.
With `O=C(C1CC(=O)N(c2ccccc2Br)C1)N1CCCCCC1` (stereo not given), the INHIBITION was 21.8%.
As for `CC(=O)c1ccc(N2CCCC(CO)(CCOc3ccccc3)C2)nc1` (stereo not given), the INHIBITION is given as 70.1%.
